# MITF primary: MITF inhibitors, primary screen, biochemical, AlphaScreen, human; inhibition, % at 2.6 µM; AID 1259374, 2018; 0.91% of 650,000 active; AlphaScreen MITF homodimerization, bead proximity signal; in the data active = inhibition above about 50%;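 note: 0% = vehicle wells with protein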
# TEAD-YAP inh: TEAD-YAP interaction inhibition, primary screen, TEAD-YAP interaction inhibitor project, luminescence, HEK-TIYL cells; 1.4% of 640,000 active; inhibition, % at 9.12 µM; TEAD-Gal4/YAP UAS-luciferase luminescence; in the data active = inhibition above about 32%;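 note: 0% = median of test compound wells and 100% = reference inhibitor wells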
# FBW7 act: FBW7 E3 ligase activators, primary screen, biochemical, AlphaScreen, human. F-box/WD repeat-containing protein 7 (Homo sapiens), Q969H0. AlphaScreen FBW7–phospho-cyclin E peptide binding, activator screen. normalized activity (activation), % at 26.1 µM. 0.13% of 650,000 active. AID 1259310, 2017; in the data active = normalized activity above about 1.9%;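 note: purified mutant Fbw7 with reduced substrate affinity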
# Target sequence (Q969H0 whole entry, looked up): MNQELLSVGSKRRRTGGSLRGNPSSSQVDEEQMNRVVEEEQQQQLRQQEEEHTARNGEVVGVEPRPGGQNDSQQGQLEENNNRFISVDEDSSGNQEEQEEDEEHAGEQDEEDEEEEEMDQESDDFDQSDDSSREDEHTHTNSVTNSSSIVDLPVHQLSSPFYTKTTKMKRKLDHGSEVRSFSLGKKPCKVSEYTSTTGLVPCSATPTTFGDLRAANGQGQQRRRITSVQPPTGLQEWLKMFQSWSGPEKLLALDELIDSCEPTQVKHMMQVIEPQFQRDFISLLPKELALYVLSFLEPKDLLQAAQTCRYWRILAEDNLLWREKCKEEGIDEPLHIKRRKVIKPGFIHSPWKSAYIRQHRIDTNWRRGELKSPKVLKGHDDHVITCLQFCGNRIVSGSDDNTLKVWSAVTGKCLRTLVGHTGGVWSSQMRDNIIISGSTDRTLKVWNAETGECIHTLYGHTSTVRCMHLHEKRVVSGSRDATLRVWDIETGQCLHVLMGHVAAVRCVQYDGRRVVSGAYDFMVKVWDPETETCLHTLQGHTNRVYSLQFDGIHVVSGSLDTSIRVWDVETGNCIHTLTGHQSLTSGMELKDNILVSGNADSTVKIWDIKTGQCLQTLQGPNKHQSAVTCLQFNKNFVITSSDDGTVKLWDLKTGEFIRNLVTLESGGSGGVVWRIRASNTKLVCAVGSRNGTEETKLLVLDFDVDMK
# GPR151 ag: activators of human GPR151, primary screen, cell-based, PathHunter beta-arrestin, luminescence | G-protein coupled receptor 151 (Homo sapiens), Q8TDV0 | PathHunter beta-arrestin GPR151 cells | activation, % at 11.2 µM | 1% of 650,000 active | AID 1508602, 2020; in the data active = activation above about 4.9%;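 note: 0% = median of compound wells and 100% = cells with positive control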
# GPR151 conf act: GPR151 activators, triplicate retest, confirmation, cell-based, PathHunter beta-arrestin, luminescence; shares compounds with GPR151 ag; GPR151 PathHunter beta-arrestin cells, 90 min; % of EA-reagent control over plate median; activation, % at 11.2 µM; 6,700 tested, under 10 active; AID 1508609, 2020;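 active = mean percent activation across replicates above the confirmation screen cutoff of 4.91%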
# GPR119 counter: GPR119 activators in beta-arrestin cells, counter-screen for GPR151 activator project, cell-based, PathHunter beta-arrestin, luminescence, triplicate. shares compounds with GPR151 ag. 0.3% of 6,700 active. 90 min; 0 = compound-well median, 100 = enzyme-acceptor control. activation, % at 11.2 µM;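 active = mean percent activation in the counterscreen above 29.09%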;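 note: counterscreen on off-target GPR119 to flag nonselective hits from the GPR151 activator screen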
# Starred values were filed as active, the others as inactive; / = not tested or not shown; ! = a repeat was not active. Compounds with a hit are over-represented: about 3.5% of the library has one in this group of screens.
SMILES,MITF primary,TEAD-YAP inh,FBW7 act,GPR151 ag,GPR151 conf act,GPR119 counter
CCOc1ccccc1C(=O)Nc1ccc(S(=O)(=O)NC(C)CC)cc1 (configuration not stated),6,6,0,13*,0,1
Fc1ccc2nc(N3CCN(c4nc5ccccc5s4)CC3)sc2c1,10,2,0,15*,-1,-7
NC1=C(Nc2cccc(C(F)(F)F)c2)C(=O)c2ccccc2C1=O,44,-2,-1,-1,/,/
Cc1sc(NC(=O)c2ccc(N3CCCCC3)c([N+](=O)[O-])c2)c(C#N)c1C,13,-2,0,13*,1,-12
Cc1cc(C)c(S(=O)(=O)NCCc2ccc(S(N)(=O)=O)cc2)c(C)c1,4,12,0,7.1*,1,11
COc1ccc(C(=O)OCCCC(=O)c2ccc(F)cc2)c(OC)c1,6,0,0,2,/,/
CCCc1cc(C(=O)Nc2ccc(OC)cc2OC)no1,-1,-18,0,17*,0,-4
COc1cc(/C=c2\sc3nc(-c4ccncc4)nn3c2=O)ccc1OC(C)=O,7,-3,0,4.9*,2,-1
CC(C)Oc1ccc(C(=O)NC(=S)N2CCOCC2)cc1,2,-17,0,13*,1,15
CCOc1cc(CN2CCN(S(=O)(=O)CC)CC2)ccc1OC,35,3,0,0,/,/
COc1cccc(OCCOCC(O)CN2CCN(c3ccccc3)CC2)c1 (configuration not stated),15,1,0,-3,/,/
COc1ccc(C(=O)Cn2c(N3CCOCC3)nc3c2c(=O)n(C)c(=O)n3C)cc1,-9,-16,0,1,/,/
Cn1c(SCC(N)=O)nnc1-c1cccc([N+](=O)[O-])c1,-10,-8,0,-1,/,/
Cc1cc(=O)[nH]c2nnc(SCC(=O)N3CCCCCC3)n12,-4,4,0,6.1*,0,0
CC(C)Oc1ccc(C2CC(=O)NC3=C2C(=O)CCC3)cc1 (configuration not stated),7,8,0,1,/,/
CC(=O)c1cccc(-c2nc(Nc3ccc(N4CCOCC4)cc3)c3[nH]cnc3n2)c1,3,-2,0,1,/,/
Cc1cc2ccccc2c(=O)n1CC(=O)N1CCN(c2ccccn2)CC1,-2,10,0,7.2*,0,-9
O=C(CSc1nccc(=O)[nH]1)Nc1nccs1,7,-1,0,6.5*,0,11
COc1cc(NC(=O)C2CCN(c3ccc(Nc4cc(OC)c(OC)c(OC)c4)nn3)CC2)cc(OC)c1OC,7,-7,0,7.8*,-1,-4
C/C=C/C(=O)N(CC)c1ccccc1C,8,0,0,6.1*!,2,10
O=C(COC(=O)c1c[nH]c(=O)[nH]c1=O)Nc1nc(-c2ccccc2)cs1,16,-19,0,-4,/,/
CC1(C)Cc2ccccc2/C(=C/C(=O)Nc2ccc([N+](=O)[O-])cc2)N1,-16,-5,0,5.5*,1,12
CCNc1nc(NCc2cccnc2)c2ncn(C(C)C)c2n1,5,0,0,-1,/,/
Nc1nc(SCc2nc(-c3ccccc3)no2)[nH]c(=O)c1-c1ccccc1,-2,1,0,6.0*,-2,-16
COc1ccc(-c2csc(=Nc3ccccc3)n2CCCO)cc1OC,11,5,0,-1,/,/
SMILES,MITF primary,TEAD-YAP inh,FBW7 act,GPR151 ag,GPR151 conf act,GPR119 counter
O=C(Oc1cccc(OC(=O)c2ccccc2F)c1)c1ccccc1F,-7,5,0,5.6*,0,-12
Nn1c(SCC(=O)Nc2ccc(OCc3ccccc3)cc2)nnc1-c1ccco1,6,0,0,5.0*,-1,-2
Cc1ccc(NC(=O)c2cccc(F)c2)c([N+](=O)[O-])c1,-3,-28,0,8.7*,-1,-15
Cc1sc2nc(Cc3ccccc3)nc(Nc3ccc(C(F)(F)F)cc3)c2c1C,-1,4,0,0,/,/
CCN(CC)C(=O)CN(c1cccc(OC)c1)S(C)(=O)=O,-1,2,0,12*,1,-6
COc1cccc(C=Nc2ccc(C)c(F)c2)c1O,-2,7,0,5.8*,0,11
Cc1ccc(C(=O)N2CCN(C=O)CC2)c(Cl)c1,16,4,0,6.5*,0,-4
Cc1cc(C)c(NS(=O)(=O)c2ccc(NC(=O)c3sc4ccccc4c3Cl)cc2)c(C)c1,5,-8,0,1,/,/
CC12CCC(C(=O)Nc3ccc(F)c(F)c3)(CC1=O)C2(C)C (configuration not stated),-28,13,0,8.8*,0,0
CCCN1CCN(c2cc(NCCO)c3c4c(onc24)-c2ccccc2C3=O)CC1,24,21,0,-2,/,/
Cc1cccc(N2CCN(c3ncnc4c3c(-c3ccccc3)cn4-c3cccc(Cl)c3)CC2)c1C,20,-5,0,6.1*,2,22
O=C(NCc1cccnc1)C1CCN(c2ccc(Nc3ccccc3)nn2)CC1,-8,-1,0,-3,/,/
C=CCOc1ccc(/C(O)=C2\C(=O)C(=O)N(c3nc(C)c(C(=O)OCC)s3)C2c2ccc(C(C)C)cc2)c(C)c1 (configuration not stated),0,3,0,4,/,/
Cc1ccc2occ(C(=O)c3ccccc3Cl)c(=O)c2c1,10,11,0,7.7*,1,-6
Cc1nn(-c2ccccc2)c(Cl)c1/C=N\O,-5,-5,0,5.1*,3,5
O=[N+]([O-])c1ccc(CSC2=NCCN2S(=O)(=O)c2ccc([N+](=O)[O-])cc2)cc1,3,4,0,2,/,/
COC1(OC)N=C(N)C2(C#N)C(c3cccc(OCc4ccccc4)c3)C12C#N (configuration not stated),35,-3,0,-1,/,/
COCCCNC(=O)C(=O)Nc1ccc(Br)cc1,-4,-47,0,-1,/,/
CC(=O)n1c2c(c3ccccc31)OC(N)=C(C#N)C2c1ccc(F)cc1 (configuration not stated),-4,6,0,1,/,/
CCc1c(C)nc2cc(-c3ccc(OC)c(OC)c3)nn2c1NCCCn1ccnc1,13,-51,0,6.3*,1,9
